Screen size: about 290,000 compounds; about 3,000 (1%) were called active. Cut-off read from the data, not from the text of the source: active = inhibition mostly above about 36% (no sharp cut-off); inactive = mostly below about 34%. The sample as a whole holds a higher share of actives than the screen did.

The assay is described as follows: NOD1 signaling inhibitors, primary screen, cell-based, luminescence, uHTS (AID 1578).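 Note: HEK-293T reporter cells stimulated with the NOD1 agonist gamma-tri-DAP.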 Particulars: NOD1-driven NF-kB luciferase reporter cells, at 4 µM, active compounds read high.
Turning to `CC(O)c1nc2ccccc2n1CC(=O)N1CCN(c2ccccc2)CC1` (centres undefined), the inhibition was -27.8% (inactive).
Regarding `CCCCNc1nc2ccccc2n1CC(=O)Nc1ccc2c(c1)OCCO2`, the inhibition was -11.5% (inactive).
Consider `CN(C)C(CNc1ncccn1)c1ccccc1` (centres undefined), for which the inhibition is -14.6% (inactive).
Next, `NNC(=O)CCN1CCN(C(c2ccccc2)c2ccccc2)CC1`: -18.4% (inactive); `O=C(/C=C/c1ccc([N+](=O)[O-])cc1)Nc1cccnc1`: -4.6% (inactive); `CCCN(CC(=O)Nc1ccc(C(N)=O)cc1)CC(=O)Nc1ccc(Cl)cc1Cl`: -30.3% (inactive).
`Cc1cccc(N2C(=O)c3cccc4c(N)ccc(c34)C2=O)c1`: the inhibition was 26.2% (active).
As for `O=[N+]([O-])c1cc([N+](=O)[O-])c(Oc2cccnc2Br)cc1NN1CCCCC1`, the inhibition is 5.9% (inactive).
Next, `COc1ccc(CC(=O)NNC(=O)COc2ccc3ccccc3c2)cc1`: -32% (inactive).
Next, `CC(=O)Nc1cn(-c2ccccc2)nc1-c1ccccc1`: -27.2% (inactive); `c1ccc(CNc2nc(-c3cccs3)nc3ccccc23)nc1`: -27.4% (inactive).
In the case of `O=c1nc(SCc2cccc(C(F)(F)F)c2)nc2ccccn12`, the inhibition is -17.7% (inactive).
Next, `O=C(CN1CC(c2ccccc2)CC1=O)Nc1ccc2c(c1)OCO2` (centres undefined): -14% (inactive); `O=C(NC12CC3CC(CC(C3)C1)C2)N1CCN(c2ccccc2)CC1`: -18% (inactive).
Next, `Cc1cc(NC(=O)Nc2cccc(C(F)(F)F)c2)no1`: -7.7% (inactive); `O=S(=O)(c1cccs1)N1CCN(Cc2nc3ccccc3s2)CC1`: -23.6% (inactive); `COc1ccc(CCNC(=O)c2cc(C)oc2C)cc1`: -16% (inactive).
Take `CC(=O)Nc1ccc2[nH]c3ccccc3c2c1`: the inhibition is -15.1% (inactive).
Next, `CCOc1ccc(CCNC(=O)c2cc3sccc3n2CC)cc1OCC`: 49.7% (active); `Cc1ccc(CC2C(=O)N(c3cc(Cl)ccn3)C(=O)C2C)cc1` (centres undefined): -9.5% (inactive); `CCN(CC)S(=O)(=O)c1ccc(C(=O)Nc2cccc(C)c2)cc1`: -4.2% (inactive).
Turning to `Cc1ccc(NS(=O)(=O)c2cn(C)c(=O)n(C)c2=O)cc1C`, the inhibition is -34.3% (inactive).
Next, `CCOC(=O)Cc1nn(C(C)C)c(=O)c2ccccc12`: -21.4% (inactive); `CC(C(=O)N(C1CC1)C1(C(=O)Nc2ccccc2)CCCC1)N1C(=O)c2ccccc2C1=O` (centres undefined): 7.8% (inactive); `CC1(C(=O)NNC(=O)c2cccc([N+](=O)[O-])c2)CC1(Br)Br` (centres undefined): -8.9% (inactive).
Next, `Cc1nc(NCc2ccco2)c2c(C)c(C)sc2n1`: 97.6% (active); `O=C(NCCSc1ccc(Br)cc1)c1ccc2nc[nH]c2c1`: -38.2% (inactive).
As for `COc1cc(C(=O)NC2CC(C)(C)NC(C)(C)C2)cc(OC)c1OC`, the inhibition was -31.3% (inactive).
With `CCn1c(=O)c([N+](=O)[O-])c(N2CCSCC2)c2ccccc21`, the inhibition is 8.8% (inactive).
Next, `O=C(Nc1ccc(Br)cc1)c1cccc(S(=O)(=O)Nc2cnc3ccccc3c2)c1`: 48.2% (inactive); `Cc1c(C(=O)NCCSCc2cccc(C(F)(F)F)c2)cnn1-c1ccc(F)cc1`: -3.5% (inactive); `Cc1cc(C)c(NC(=O)c2ccc3c(c2)C(=O)N(Cc2cccnc2)C3=O)c(C)c1`: -0.6% (inactive).
In the case of `COc1ccc2[nH]c(C(=O)O)c(NS(=O)(=O)c3ccc(C)c(C)c3)c2c1`, the inhibition was -3.1% (inactive).
Turning to `Cc1ccc(-c2nc(CN3CCCC(C(=O)N4CCOCC4)C3)c(C)o2)cc1` (centres undefined), the inhibition is -23.5% (inactive).
Next, `O=C(CSc1cccc2cccnc12)N/N=C/c1cccc(O)c1`: -22% (inactive); `N#C/C(=C/c1ccc(Sc2nc3ccccc3[nH]2)o1)c1cccc(Br)c1`: 3.1% (inactive); `CC(C)(C)c1ccc(C(=O)N/N=C/c2cccc(Cl)c2)cc1`: 72.3% (active).
Next, `CC1(C)CC(=O)C(C=NCC2CCNCC2)=C(O)C1`: -6.2% (inactive); `CCOC(=O)C1(Cc2ccc(OC)cc2)CCN(C(=O)CCn2cccn2)CC1`: 1.1% (inactive).
Next, `Fc1ccc(NC(=S)Nc2ccc(Cl)cc2Cl)cc1`: -28.8% (inactive); `Cc1ccc(S(=O)(=O)NC(=NC(C)C)c2ccccc2)cc1`: -28.2% (inactive); `CCOC(=O)c1c(C)sc2c1N(C(C)=O)c1cc(Cl)ccc1S2`: 25.7% (inactive).
`COC(=O)c1ccc(C23CC4(C2)[C@H](CN(Cc2ccc(-c5ccccc5)cc2)[C@@H]4c2ccccc2)C3c2ccc(Cl)nc2)cc1` (some centres undefined): the inhibition was -11.8% (inactive).
`O=C(Cc1ccc(F)cc1)Nc1nccs1`: the inhibition was -24.2% (inactive).
Turning to `CC(C)CCNC(=O)c1nn(Cc2ccccc2)c(=O)c2ccccc12`, the inhibition was -6.4% (inactive).
Next, `C=CCNc1nc(Nc2ccc(OC)cc2)nc(OCC)n1`: -7.5% (inactive); `COC(=O)/C(=N/Nc1ccccc1)N1CCCc2ccccc21`: -10.5% (inactive); `O=C(O)c1nc(N2CCCC2)ncc1Cl`: 0.1% (inactive).
Next, `CC1c2ccccc2SC(CCCN(C)C)c2ccccc21` (centres undefined): 59.5% (active); `Fc1ccc(Sc2ccccc2CNC2=NCCN2)cc1`: -4.9% (inactive); `C[C@@H]1ON(C2CCCCC2)[C@H]2c3nc4ccccc4n3C[C@@H]12`: -10.2% (inactive).
Next, `CCOc1ccc(-c2nnc(NC(=O)Cc3ccc(OC)cc3)o2)cc1`: -18.3% (inactive); `CN(C)c1ccc(/C=N/Nc2nncc3ccccc23)cc1`: 15% (inactive).
Regarding `COc1ccc(NS(=O)(=O)c2ccc(-c3coc(C)n3)cc2)cc1`, the inhibition was 5.2% (inactive).
Next, `Cc1ccc2nsnc2c1S(=O)(=O)Nc1ccccc1C(=O)O`: -10.2% (inactive); `COc1ccc(OCC(=O)Nc2ccc(S(=O)(=O)N3CCCCCC3)cc2)cc1`: -7.8% (inactive); `CCc1nnc(NC(=O)C2CCN(c3cnccn3)CC2)s1`: -4.1% (inactive).
Next, `O=C(C1CCC(=O)N(C2CCCC2)C1)N1CCN(c2ccccc2Cl)CC1` (centres undefined): -2.7% (inactive); `Cc1cccc(-n2c(C)cc(C(=O)NC3CCCCC3)c2C)c1`: -17.7% (inactive); `O=C(CSc1nnc(NC2CCCCC2)s1)Nc1ccc2c(c1)C(=O)c1ccccc1C2=O`: -43.3% (inactive).
Next, `CCNS(=O)(=O)c1ccc2c(c1)NCC2`: -16.1% (inactive); `CCOC(=O)C1CCN(S(=O)(=O)c2cccc3nonc23)CC1`: -27.8% (inactive); `O=C(O)c1c2c(nc3ccccc13)/C(=C/c1ccc(O)cc1)CCC2`: -23.9% (inactive).
As to `CC(C)(C)c1ccc(C(=O)Nc2ccc(CC(=O)O)cc2)o1`, the inhibition is 76.3% (active).
Next, `COc1cccc(CNC(C)(C)CO)c1OCc1ccc(Cl)cc1`: -33% (inactive).
With `COc1ccc(CNc2nc(Cl)c(C#N)s2)cc1`, the inhibition was 3.8% (inactive).
Next, `CCC(CO)[n+]1c(C)cc(/C=C2\Sc3ccccc3N2Cc2ccccc2)cc1C` (centres undefined): 75.9% (active); `c1ccc(SCc2cn(C[C@H]3CC[C@@H]([C@@H]4CC[C@H](Cn5cc(CSc6ccccc6)nn5)O4)O3)nn2)cc1`: 22.8% (inactive).
Next, `CN(C)S(=O)(=O)c1cccc(NC(=O)c2cc3ccccc3o2)c1`: -40.6% (inactive); `N#C/C(=C\C=C\c1ccccc1)C(=O)NCc1cccnc1`: 68.7% (active).
Turning to `Cc1c(Cl)c(C(=O)N2CCCc3ccccc32)nn1C`, the inhibition was 0.6% (inactive).
Next, `Cc1ccc2cc(C#N)c(NCc3ccco3)nc2c1`: -2.1% (inactive); `COCCNC(=S)NNC(=O)CSCc1ccc(Cl)cc1Cl`: -40.2% (inactive).
Next, `COc1ccc([N+](=O)[O-])c(S(=O)(=O)c2ccc(Cl)cc2)n1`: 79.2% (active); `CCn1c(=O)c(C(=O)Nc2cnccn2)c(O)c2ccccc21`: 7.9% (inactive); `CCOC(=O)c1c(NC(=O)CSc2nnc(C)c(=O)[nH]2)sc2c1CCCC2`: 11.2% (inactive).
Next, `COC(=O)c1ccc2c(c1)C(C)(C)C(/C=C/c1ccc(OC)c(OC)c1OC)=[N+]2C`: -8.7% (inactive); `CC(C)N=c1scc(-c2cccs2)n1/N=C/c1ccc(O)c(O)c1O`: 54.6% (inactive).
For `CC(=O)c1cccc(OCC(O)CNCC2COc3ccccc3O2)c1` (centres undefined), the inhibition was 37.9% (active).
Next, `COc1ccc(C(=O)n2cnc3ccccc32)cc1`: -10.8% (inactive).
Next, `Cc1[nH]nc(SCC(=O)Nc2cccc(O)c2)c1[N+](=O)[O-]`: -37.4% (inactive); `O=C(NC1CCCCC1)C1CCN(c2ncccn2)CC1`: -38.7% (inactive).
Next, `COc1ccc(Cn2cccc(NC(=O)Nc3ccc(F)cc3)c2=O)cc1`: 37.8% (inactive).
In the case of `Cc1cc(/C=N/n2c(COc3ccccc3C)nc3ccccc3c2=O)c(O)c([N+](=O)[O-])c1`, the inhibition is 15% (inactive).
Turning to `CCOC(=O)N/N=C/c1cn(CCCOc2ccccc2)c2ccccc12`, the inhibition is 79.6% (active).
Consider `Cc1cccc(-c2noc(-c3ccc4c(c3)OCO4)n2)c1`, for which the inhibition was -27.9% (inactive).
Next, `CC(C)(C)OC(=O)N1CCOCCOCCN(C(=O)OC(C)(C)C)CCOCCOCC1`: 4.4% (inactive); `O=C(c1cc(COc2ccc3ncccc3c2)on1)N1CCC(O)CC1`: 0.3% (inactive); `COc1ccc(-c2nc3ccccc3n2Cc2ccccc2)cc1`: 14.3% (inactive).
Next, `COc1ccc(Cl)cc1NC(=O)CN1C(=O)NC2(CCCC2)C1=O`: -8.5% (inactive); `COc1cc(NS(=O)(=O)c2ccc(NC(=S)NC(=O)c3sc4cc(F)ccc4c3Cl)cc2)nc(OC)n1`: 47.7% (inactive); `CC(=O)Nc1ccc(C(=O)OCC(=O)Nc2c(F)cccc2F)cc1`: -4.7% (inactive).
Next, `O=C(NCc1ccccc1)c1ccc2nccnc2c1`: 2% (inactive); `N#C/C(=C\c1ccc([N+](=O)[O-])o1)c1nc2ccccc2[nH]1`: 96.8% (active).
